# This excerpt belongs to a sample that is enriched for hits.
# Sfp PPTase inh = qHTS Assay for Inhibitors of Bacillus subtilis Sfp phosphopantetheinyl transferase (PPTase) | hit rate 3.5% among 310,000 | Biochemical Sfp PPTase activity, qHTS | Potency, µM, usual class: inhibitors;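 also: the enzyme is Sfp with the accession as filed and its product quenches rhodamine fluorescence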
#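 With Hepes-Na pH 7.6 buffer containing 10 mM MgCl2, Sfp (15 nM) modified BHQ-2-YbbR (12.5 uM) using rhodamine-CoA (5 uM). Two reads 30 minutes apart at 525/598 nm yielded each well's rate.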
# VDR inhibitor = Inhibitors of the vitamin D receptor (VDR): qHTS | AID 504847, 2011 | Vitamin D3 receptor (Homo sapiens), P11473 | hit rate 0.93% among 400,000 | VDR-SRC2-3 peptide fluorescence polarization, 2 h | Potency, µM, usual class: inhibitors
# Target sequence (P11473 whole entry, looked up): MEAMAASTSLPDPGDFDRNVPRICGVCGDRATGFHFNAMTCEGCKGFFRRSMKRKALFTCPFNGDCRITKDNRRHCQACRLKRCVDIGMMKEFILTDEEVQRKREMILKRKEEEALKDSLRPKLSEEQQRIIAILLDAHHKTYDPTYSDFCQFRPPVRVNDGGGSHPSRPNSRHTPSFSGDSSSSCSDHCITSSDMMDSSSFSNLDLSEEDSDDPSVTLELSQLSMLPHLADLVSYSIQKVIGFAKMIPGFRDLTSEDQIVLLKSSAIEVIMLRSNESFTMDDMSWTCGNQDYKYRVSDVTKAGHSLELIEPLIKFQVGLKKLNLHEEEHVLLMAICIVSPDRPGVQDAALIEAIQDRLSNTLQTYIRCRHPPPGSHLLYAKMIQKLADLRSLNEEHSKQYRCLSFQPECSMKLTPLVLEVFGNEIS
#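 Fluorescence polarization assay of small-molecule disruption of VDR binding to coregulator peptide SRC2-3. Compounds and controls pin-transferred, then read after 2 h incubation at ambient room temperature.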
# G9a inh = qHTS Assay for Inhibitors of Histone Lysine Methyltransferase G9a; Histone-lysine N-methyltransferase EHMT2 (Homo sapiens), Q96KQ7; G9a H3K9 monomethylation, AlphaScreen, 2 h; Potency, µM (series often up to 102 µM), actives largely listed as inhibitors; hit rate 8.8% among 350,000; also: nearly all actives have a fitted effect of over 75% in size
# Target sequence (Q96KQ7 913-1193 limits assumed): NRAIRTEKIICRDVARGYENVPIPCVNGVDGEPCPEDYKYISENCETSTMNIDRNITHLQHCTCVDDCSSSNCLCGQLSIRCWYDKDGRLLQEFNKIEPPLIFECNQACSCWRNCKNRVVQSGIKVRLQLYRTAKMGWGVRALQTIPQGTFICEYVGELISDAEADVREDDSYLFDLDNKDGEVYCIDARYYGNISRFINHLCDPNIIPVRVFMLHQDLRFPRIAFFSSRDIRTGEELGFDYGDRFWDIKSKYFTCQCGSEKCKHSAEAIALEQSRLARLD
#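 Methyltransferase reactions run at room temperature for 2 h (20 nM enzyme, 500 nM biotin-H3K9 peptide, 20 uM SAM) after a 15 min compound preincubation; product detected by AlphaScreen beads and anti-H3K9me1 antibody.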
# 12-LOX inh = Primary qHTS assay for inhibitors of human arachidonate 12S-lipoxygenase (ALOX12): Round 2; Potency, µM (highest dose often 108 µM), actives largely listed as inhibitors; purified 12hLO, xylenol orange hydroperoxide absorbance; AID 1671190, 2021; hit rate 1.1% among 580,000; Polyunsaturated fatty acid lipoxygenase ALOX12 (Homo sapiens), P18054
#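 Purified human 12hLO at 150 nM in 25 mM Hepes, 0.01% Triton X-100, pH 7.0, preincubated 15 min at room temperature with compound. Reaction started with 40 uM arachidonic acid, 30 min at room temperature. Hydroperoxide measured by Fe-xylenol orange, 573/405 nm absorbance ratio.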
# Glioma ERSR ind = qHTS for Inducers of the Endoplasmic Reticulum Stress Response (ERSR) in Human Glioma: qHTS; U87-MG GRP78 promoter luciferase reporter, 16 h; Potency, µM, hits mostly activators; hit rate 0.02% among 420,000; AID 602332, 2012; also: series mostly up to about 76 µM; nearly all actives have a fitted effect of over 35% in size
#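 Stably transfected U87-MG glioma cells carrying a GRP78-based luciferase sensor; 16 h compound incubation. Luminescence end-point read 10 min after Bright-Glo addition at room temperature.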
# Hits are given with their value; n = inactive; u = inconclusive; x = no result given; [ ] = dose if it differs, or a comment. Calls follow the shape of the dose curve; as a rule, active = well fitted curve in the direction sought with a large enough effect; inconclusive = small, poorly fitted or top-dose-only effect, or another doubt; inactive = no such curve, though single readings can be large; an effect the other way counts as inactive or inconclusive.
SMILES,Sfp PPTase inh,VDR inhibitor,G9a inh,12-LOX inh,Glioma ERSR ind
COCCN1C(=O)c2oc3ccc(C)cc3c(=O)c2C1c1ccc(C(=O)OC)cc1 (stereo unspecified),x,n,n,n,n
COc1ccc(S(=O)(=O)Oc2ccc3c(c2)O/C(=C\c2cc(OC)ccc2OC)C3=O)cc1,x,x,x,n,x
COc1ccc(N2C(=O)C3C4C=CC(CC4)C3C2=O)c([N+](=O)[O-])c1 (stereo unspecified),n,n,n[2.33 µM],n,n
CCc1ccc2oc(C(=O)Oc3ccc(C#N)cc3)c(C)c2c1,x,x,x,n,x
CCCOc1ccc(NC(=O)Cc2ccc(S(=O)(=O)N3CCOCC3)s2)cc1OCCC,x,n,79.4µM,n,n
CSCc1ccc(C(=O)N2CCCC(Nc3ccc4c(c3)OCCO4)C2)o1 (stereo unspecified),n,n,79.4µM,n,n
CCCOC(=O)c1ccc(Oc2coc3cc(O)ccc3c2=O)cc1,x,x,x,n,x
C=CCNc1nc(C(=O)OC(C)C(=O)c2ccc3c(c2)CCC3)cs1 (stereo unspecified),x,x,x,n,x
O=c1[nH]c(/C=C\c2cccc(O)c2)nc(O)c1[N+](=O)[O-],n,n,n,n,n
S=C(NCCc1ccccc1)NCCN1CCOCC1,n,n,n,n,n
CC(C)(C)C(=O)/C(=C/c1ccncc1)n1cncn1,35µM,u,x,n,n
CCCOc1cc(OCCC)cc(C(=O)Nc2cccc(-c3nc4ncccc4o3)c2)c1,x,x,x,n,x
CC1=C(C(=O)O)N2C(=O)[C@@H](NC(=O)[C@H](N)c3ccc(O)cc3)[C@H]2SC1,x,n,x,n,n
COc1ccc(C(=O)OCC(=O)Nc2ncc([N+](=O)[O-])s2)cc1OC,x,u,n[12.7 µM],35.5µM,n
c1ccc(COc2ccc(OCCCN3CCCC3)cc2)cc1,n,n,6.3µM,n,n
CCc1cccc(NC(=O)C2CCN(c3ncnc4sc(C)c(C)c34)CC2)c1,x,u,x,n,n
C/C(=N\Nc1ccc(Cl)c(C(=O)O)c1)c1ccc(N2CCOCC2)cc1,n,n,40µM,u,n
O=C1/C(=C\c2ccc(Cl)c(Cl)c2)CN(C(=O)CCN2CCOCC2)C/C1=C/c1ccc(Cl)c(Cl)c1,x,3.2µM,x,u,n
O=C(/C=C/c1cccs1)Nc1nc(-c2ccccc2)cs1,n,n,n,n,n
CCCN1CCN(CCCNC(=S)Nc2ccc3nc(N4CCN(CC)CC4)cc(C)c3c2)CC1,n,n,35µM,n,n
CC(C)CCn1c(SCC(=O)Nc2ccccc2)nc2c1c(=O)[nH]c(=O)n2C,x,x,x,n,x
CC(C)CCN1CCCC2(C1)C(=NC1CCCC1)NC(=O)N2c1cc(F)cc(F)c1 (stereo unspecified),x,x,x,n,x
COc1ccc(Nc2nc(-c3sc(N)nc3C)cs2)cc1,18µM,n,u,u,n
CC1CCC/C(=N/Nc2ccc([N+](=O)[O-])cc2[N+](=O)[O-])C1 (stereo unspecified),u,n,7.9µM,u,n
CC(C)(C)c1ccc(C(=O)C(=O)N(Cc2cccs2)C2CC2)cc1,x,x,x,n,x
SMILES,Sfp PPTase inh,VDR inhibitor,G9a inh,12-LOX inh,Glioma ERSR ind
NC(=O)C1CCN(C(=O)CCc2ncc(-c3ccc(F)cc3)o2)CC1,x,x,x,n,x
S=c1[nH]nc(-c2ccc(Cl)cc2)n1/N=C/c1ccco1,n,n,0.89µM,u,n
Cc1cccc(Cn2c(SCCN3CCCCC3)nc3c2c(=O)[nH]c(=O)n3C)c1,n,n,n[12.7 µM],n,n
O=C(Nc1cccc(-c2ccc(N3CCCCC3)nn2)c1)c1ccc(Br)o1,x,n,28µM,u,n
COc1ccc(C2CC(=O)c3c([nH]c(C(=O)OCc4ccccc4)c3C)C2)cc1 (stereo unspecified),x,n,n,n,n
Cc1ccc(OCCNCc2ccccc2)c(C)c1,u,n,14µM,u,n
S=c1[nH]ncn1/N=C/c1ccc(N2CCOCC2)cc1,u,n,1.78µM,u,n
COc1ccc(CNc2oc(-c3ccc(COc4ccccc4C)o3)nc2C#N)cc1,x,n,u,n,n
S=c1sc2c(Cl)ncnc2n1-c1ccccc1,n,n,45µM,n,n
Cc1ccc(C(=O)CSc2ccc(-c3ccncc3)nn2)cc1,n,n,40µM,n,n
COc1cc(/C=N/NC(=O)CCn2cnc(-c3ccccc3)c2-c2ccccc2)ccc1O,n,n,44.7µM,n,n
CCN(CCCNC(=O)C1CCC(=O)N1Cc1ccccc1Cl)c1cccc(C)c1 (stereo unspecified),n,n,45µM,n,n
COc1ccc2[nH]c(=O)c(CN(C3CCCCC3)C(c3nnnn3Cc3ccco3)C(C)C)cc2c1 (stereo unspecified),3.16µM,u,22.4µM,x,n
COc1ccc(-n2c(Cc3cccn3C)nnc2SCC(=O)N2CCCc3ccccc32)cc1,n,n,45µM,n,n
COc1ccc(NC(=O)c2ccc(Br)o2)cc1,n,n,32µM,n,n
O=C(CSc1nnc(-c2ccccc2Cl)n1Cc1ccco1)Nc1ccc2c(c1)OCCO2,n,n,n,n,n
O=C(CSc1nc2ccccc2s1)N1N=C(c2cccs2)CC1c1ccc(F)cc1 (stereo unspecified),n,n,n,n,n
Cc1ccc(N2C(=O)C(CC(=O)Nc3cccc(F)c3)N(C3CC3)C2=O)cc1 (stereo unspecified),n,n,45µM,n,n
CN1CCN(C(=O)C23CC4CC(C)(CC(C)(C4)C2)C3)CC1,n,n,56.2µM,n,n
Cc1ccc(CS(=O)(=O)c2cn(CC(=O)N3CCOCC3)c3ccccc23)cc1,56µM,n,x,n,n
O=C(COc1ccc([N+](=O)[O-])cc1Cl)Nc1ccc2c(c1)CCC2,x,x,x,n,x
CC(CCc1ccc(O)cc1)NCc1ccc(Br)cc1 (stereo unspecified),n,n,x,13µM,n
Cc1cc(=O)oc2ccc(OCC(=O)Nc3ccc4c(c3)OCCO4)cc12,x,x,x,n,x
CCCCNS(=O)(=O)c1ccc2nc(SCC(=O)c3ccccc3OC)[nH]c2c1,n,n,35µM,n,n
COc1ccccc1OCC(=O)N(Cc1ccc(N(C)C)cc1)CC1CCCO1 (stereo unspecified),x,n,u,n,n
SMILES,Sfp PPTase inh,VDR inhibitor,G9a inh,12-LOX inh,Glioma ERSR ind
Nc1nnc(SCC(=O)OCC(=O)Nc2ccccc2)s1,n,n,x,n,n
Cc1ccc(C(=O)NS(=O)(=O)c2ccc(N=NN(C)C)cc2)cc1,n,n,x,n,n
CN1CCN(CCC(=O)Nc2cccc(Br)c2)CC1,n,n,56µM,u,u
S=c1nc2ccccc2c2nc(-c3ccccc3)[nH]n12,n,n,n,u,n
CCOCCCn1c(SCc2nc3sc(C(=O)O)c(C)c3c(=O)[nH]2)nnc1-c1ccc(Cl)cc1,n,n,20µM,n,n
CC(=O)Nc1ccc(Cl)c(NC(=O)c2nn(-c3ccccc3)c(=O)c3ccccc23)c1,x,x,x,n,x
Cc1ccc(N=CNc2ccc(C)cc2C)c(C)c1,n,n,n,n,n
O=C(NCC1CCCO1)c1cc(-c2ccncc2)nc2ccccc12 (stereo unspecified),x,n,n,n,n
C/C(=N\NC(=O)c1cccs1)c1c(O)cc(C)oc1=O,n,n,n[12.7 µM],n,n

# Bioassay records as filed in PubChem BioAssay.
